# The full data set covers some 8,800 targets. This sample favours those with a hit. About 0.5% of all pairs of compound and target were hits. Unmarked numbers belong to inactive results.
# Legend:
# Assay in all cases: log2 fold change, soluble protein after heating vs DMSO (PISA); higher = thermal stabilisation; K562 lysate, 10 uM; active = over 0.2 and 3.5 SD of the protein, either way, in both replicates (recomputed)
# [1] = compound: C#Cc1cccc(Nc2ncnc3cc(OCCOC)c(OCCOC)cc23)c1 [erlotinib]
# Procedure, shortened: (§1)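 A 30 min treatment with 10 μM compound was applied to crude K562 extract at 1 mg/mL protein in PBS pH 7.4 with 1 mM MgCl2. Heating for 3 min spanned 48°C-58°C, after which aliquots were pooled, adjusted to 0.5% NP-40 at 4°C and spun at 21,000xg for 90 min. TMTpro 16plex LC-MS/MS of the supernatant, with channel sums equalised, gave values recorded as log-two fold change in thermal stability against solvent controls, from duplicates.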
# [2] = compound: C/C(=N\NC(=O)C1=CC(=CC=C1)S(=O)(=O)N2CCOCC2)/C3=C(C=CC(=C3)Cl)O
# Procedure, shortened: as §1
# [3] = compound: C1=CC(=CC=C1C2=NC3=C(N2)C=C(C=C3)C(=O)N)OC4=CC=C(C=C4)Cl
# Procedure, shortened: as §1
# [4] = compound: C1=CC2=C(C=CC(=C2)/C=C\3/C(=O)NC(=NCC4=CC=CS4)S3)N=C1
# Procedure, shortened: as §1
# [5] = compound: C1=CC2=NC=CN=C2C=C1/C=C/3\C(=O)NC(=O)S3
# Procedure, shortened: as §1
# [6] = compound: C1=CC=C(C=C1)C2=NC(=C(N2)C3=CC=NC=C3)C4=CC(=C(C=C4)Cl)O
# Procedure, shortened: as §1
# [7] = compound: C1=CC=C2C(=C1)C3=NNC4=CC=CC(=C43)C2=O
# Procedure, shortened: as §1
# [8] = compound: C1CCN(C1)C(=O)NC2=CC=CC(=C2)NC3=NC=C(C(=N3)NCCC4=CN=CN4)Br
# Procedure, shortened: as §1
# [9] = compound: C1CN(CCC1(CC2=CC=C(C=C2)Cl)N)C3=NC=NC4=C3C=CN4
# Procedure, shortened: as §1
# [10] = compound: C1COCCN1CCN2C3=CC=CC=C3N=C2NC(=O)C4=CC(=CC=C4)[N+](=O)[O-] [IRAK-1-4 Inhibitor I]
# Procedure, shortened: as §1
# [11] = compound: C=CC(=O)N1CCC[C@@H](n2nc(-c3ccc(Oc4ccccc4)cc3)c3c(N)ncnc32)C1 [ibrutinib]
# Procedure, shortened: as §1
# [12] = compound: CC(=O)c1cnc2ccc(-c3cc(Cl)c(O)c(Cl)c3)nc2c1N[C@H]1CC[C@H](CN(C)C)CC1
# Procedure, shortened: as §1
# [13] = compound: CC(C)(C)Cn1c(N)nc2ccc(-c3[nH]c(C(C)(C)C)nc3-c3ccc(F)cc3)nc21 [ralimetinib]
# Procedure, shortened: as §1
# [14] = compound: CC(C)(O)CC(=O)NCCn1ccc2ncnc(Nc3ccc(Oc4cccc(C(F)(F)F)c4)c(Cl)c3)c21
# Procedure, shortened: as §1
# [15] = compound: CC(C)C1=C2N=C(C=C(N2N=C1)NCC3=CC=CC=C3)NCCCCCCN
# Procedure, shortened: as §1
# [16] = compound: CC1=C(C(CC(=O)N1)C2=CC=C(C=C2)C(F)(F)F)C(=O)NC3=C(C=C4C(=C3)C=NN4)F
# Procedure, shortened: as §1
# [17] = compound: CC1=C(C2=C(C=C1)C(=O)C3=CC=CC=C3N2CCCN)C
# Procedure, shortened: as §1
# [18] = compound: CC1=C(C=C(C=C1)NC(=O)C2=CC(=CC=C2)C(C)(C)C#N)NC3=CC4=C(C=C3)N=CN(C4=O)C
# Procedure, shortened: as §1
# [19] = compound: CC1=C(C=C(C=C1)NC(=O)C2=CC(=CC=C2)N(C)C)NC(=O)C3=CC=C(C=C3)O
# Procedure, shortened: as §1
# [20] = compound: CC1=CC=C(C=C1)SC2=C3C=C(SC3=CN=C2)C(=O)N
# Procedure, shortened: as §1
# Sequence of UniProt O95571 (O95571 whole entry, looked up): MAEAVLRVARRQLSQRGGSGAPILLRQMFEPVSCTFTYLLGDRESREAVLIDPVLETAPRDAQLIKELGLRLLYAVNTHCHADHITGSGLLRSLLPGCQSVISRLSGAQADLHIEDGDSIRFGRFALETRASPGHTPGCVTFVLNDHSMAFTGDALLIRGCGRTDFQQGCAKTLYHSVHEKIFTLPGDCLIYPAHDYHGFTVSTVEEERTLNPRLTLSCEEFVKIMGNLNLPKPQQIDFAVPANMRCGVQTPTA
# Sequence of UniProt Q13144 (Q13144 whole entry, looked up): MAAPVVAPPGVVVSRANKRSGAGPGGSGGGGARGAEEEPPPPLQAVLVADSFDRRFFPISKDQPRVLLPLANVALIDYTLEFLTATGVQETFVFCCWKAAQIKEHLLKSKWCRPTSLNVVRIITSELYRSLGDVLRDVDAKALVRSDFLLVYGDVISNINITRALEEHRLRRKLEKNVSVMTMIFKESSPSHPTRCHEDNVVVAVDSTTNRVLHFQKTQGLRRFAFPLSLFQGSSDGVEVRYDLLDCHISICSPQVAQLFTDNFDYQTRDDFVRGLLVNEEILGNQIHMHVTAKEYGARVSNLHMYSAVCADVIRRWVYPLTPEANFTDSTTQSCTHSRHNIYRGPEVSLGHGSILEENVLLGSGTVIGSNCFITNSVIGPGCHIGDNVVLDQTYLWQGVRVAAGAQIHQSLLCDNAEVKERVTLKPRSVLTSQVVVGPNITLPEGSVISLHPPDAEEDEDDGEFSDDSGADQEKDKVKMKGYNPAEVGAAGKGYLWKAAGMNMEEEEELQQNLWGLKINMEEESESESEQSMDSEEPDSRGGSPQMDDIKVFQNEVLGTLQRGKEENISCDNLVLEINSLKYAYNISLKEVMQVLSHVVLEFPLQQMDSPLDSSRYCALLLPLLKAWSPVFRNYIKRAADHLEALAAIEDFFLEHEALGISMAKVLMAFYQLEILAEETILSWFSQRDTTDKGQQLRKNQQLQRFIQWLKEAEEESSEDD
# Sequence of UniProt O43768 (O43768 whole entry, looked up): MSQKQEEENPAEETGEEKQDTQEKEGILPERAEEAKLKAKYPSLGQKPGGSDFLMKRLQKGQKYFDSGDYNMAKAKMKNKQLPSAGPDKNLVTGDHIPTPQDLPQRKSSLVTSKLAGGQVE
# Sequence of UniProt Q9UBQ6 (Q9UBQ6 whole entry, looked up): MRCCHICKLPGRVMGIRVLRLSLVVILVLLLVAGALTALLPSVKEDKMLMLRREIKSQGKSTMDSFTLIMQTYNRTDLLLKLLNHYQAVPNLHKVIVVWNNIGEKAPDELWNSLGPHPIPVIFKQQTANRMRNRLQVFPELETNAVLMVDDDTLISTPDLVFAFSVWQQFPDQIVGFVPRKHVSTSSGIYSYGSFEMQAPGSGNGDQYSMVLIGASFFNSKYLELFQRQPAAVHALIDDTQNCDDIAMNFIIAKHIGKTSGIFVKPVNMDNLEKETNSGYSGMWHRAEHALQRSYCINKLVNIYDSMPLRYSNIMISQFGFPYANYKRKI
# Sequence of UniProt Q92889 (Q92889 whole entry, looked up): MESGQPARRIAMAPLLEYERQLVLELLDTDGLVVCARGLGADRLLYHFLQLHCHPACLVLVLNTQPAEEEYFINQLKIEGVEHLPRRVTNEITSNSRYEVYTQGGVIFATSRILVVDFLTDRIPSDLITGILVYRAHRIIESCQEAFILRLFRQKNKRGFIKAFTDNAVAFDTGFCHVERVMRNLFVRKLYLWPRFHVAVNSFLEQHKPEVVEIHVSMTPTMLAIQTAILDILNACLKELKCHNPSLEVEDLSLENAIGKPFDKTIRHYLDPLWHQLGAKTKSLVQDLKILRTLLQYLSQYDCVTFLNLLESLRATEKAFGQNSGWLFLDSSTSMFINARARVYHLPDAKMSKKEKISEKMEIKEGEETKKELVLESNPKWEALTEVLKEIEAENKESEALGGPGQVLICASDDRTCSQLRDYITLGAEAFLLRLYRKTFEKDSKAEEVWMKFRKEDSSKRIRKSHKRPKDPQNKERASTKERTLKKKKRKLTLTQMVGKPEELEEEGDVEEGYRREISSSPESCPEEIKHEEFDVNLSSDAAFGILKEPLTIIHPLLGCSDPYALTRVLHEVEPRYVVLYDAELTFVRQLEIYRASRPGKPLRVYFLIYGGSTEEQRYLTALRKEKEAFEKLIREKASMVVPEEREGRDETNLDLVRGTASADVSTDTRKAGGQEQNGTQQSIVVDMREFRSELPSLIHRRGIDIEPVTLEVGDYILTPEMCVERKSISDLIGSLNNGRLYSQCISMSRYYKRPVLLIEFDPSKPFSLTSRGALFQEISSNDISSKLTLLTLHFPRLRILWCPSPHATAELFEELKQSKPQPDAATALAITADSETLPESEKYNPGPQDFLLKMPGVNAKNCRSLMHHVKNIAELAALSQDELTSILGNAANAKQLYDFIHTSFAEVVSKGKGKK
# Sequence of UniProt P09104 (P09104 whole entry, looked up): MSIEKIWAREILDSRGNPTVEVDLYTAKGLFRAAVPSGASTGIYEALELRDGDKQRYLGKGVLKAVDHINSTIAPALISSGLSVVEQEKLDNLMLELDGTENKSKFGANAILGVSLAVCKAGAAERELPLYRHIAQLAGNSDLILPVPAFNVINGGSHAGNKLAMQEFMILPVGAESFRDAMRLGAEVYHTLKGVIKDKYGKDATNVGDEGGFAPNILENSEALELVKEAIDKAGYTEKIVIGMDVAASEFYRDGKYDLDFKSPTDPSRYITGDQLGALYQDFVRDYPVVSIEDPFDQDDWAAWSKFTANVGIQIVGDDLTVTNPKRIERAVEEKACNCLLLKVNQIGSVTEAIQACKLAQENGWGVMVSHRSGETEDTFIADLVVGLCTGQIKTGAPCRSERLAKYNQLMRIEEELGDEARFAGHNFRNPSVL
# Sequence of UniProt Q15717 (Q15717 whole entry, looked up): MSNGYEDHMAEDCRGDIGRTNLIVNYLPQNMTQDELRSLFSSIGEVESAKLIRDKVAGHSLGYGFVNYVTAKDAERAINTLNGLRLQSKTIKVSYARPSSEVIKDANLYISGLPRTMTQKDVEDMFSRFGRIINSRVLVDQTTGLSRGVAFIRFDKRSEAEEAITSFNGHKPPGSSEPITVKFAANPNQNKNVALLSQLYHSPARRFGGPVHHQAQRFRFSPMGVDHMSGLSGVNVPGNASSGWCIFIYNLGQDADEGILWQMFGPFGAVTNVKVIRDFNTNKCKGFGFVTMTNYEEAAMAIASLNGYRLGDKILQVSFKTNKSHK
# Sequence of UniProt P22830 (P22830 whole entry, looked up): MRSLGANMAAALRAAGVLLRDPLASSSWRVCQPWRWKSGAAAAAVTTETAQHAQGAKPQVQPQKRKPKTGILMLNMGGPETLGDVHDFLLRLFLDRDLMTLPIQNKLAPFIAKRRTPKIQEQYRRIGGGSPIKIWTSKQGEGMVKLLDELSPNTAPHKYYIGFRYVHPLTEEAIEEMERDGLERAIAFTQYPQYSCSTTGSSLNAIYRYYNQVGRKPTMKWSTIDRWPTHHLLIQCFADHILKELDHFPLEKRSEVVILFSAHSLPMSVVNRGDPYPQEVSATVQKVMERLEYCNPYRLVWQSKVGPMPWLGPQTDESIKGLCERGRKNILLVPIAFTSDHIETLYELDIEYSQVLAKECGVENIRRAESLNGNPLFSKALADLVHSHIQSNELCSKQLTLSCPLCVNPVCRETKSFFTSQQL
# Sequence of UniProt Q9Y613 (Q9Y613 whole entry, looked up): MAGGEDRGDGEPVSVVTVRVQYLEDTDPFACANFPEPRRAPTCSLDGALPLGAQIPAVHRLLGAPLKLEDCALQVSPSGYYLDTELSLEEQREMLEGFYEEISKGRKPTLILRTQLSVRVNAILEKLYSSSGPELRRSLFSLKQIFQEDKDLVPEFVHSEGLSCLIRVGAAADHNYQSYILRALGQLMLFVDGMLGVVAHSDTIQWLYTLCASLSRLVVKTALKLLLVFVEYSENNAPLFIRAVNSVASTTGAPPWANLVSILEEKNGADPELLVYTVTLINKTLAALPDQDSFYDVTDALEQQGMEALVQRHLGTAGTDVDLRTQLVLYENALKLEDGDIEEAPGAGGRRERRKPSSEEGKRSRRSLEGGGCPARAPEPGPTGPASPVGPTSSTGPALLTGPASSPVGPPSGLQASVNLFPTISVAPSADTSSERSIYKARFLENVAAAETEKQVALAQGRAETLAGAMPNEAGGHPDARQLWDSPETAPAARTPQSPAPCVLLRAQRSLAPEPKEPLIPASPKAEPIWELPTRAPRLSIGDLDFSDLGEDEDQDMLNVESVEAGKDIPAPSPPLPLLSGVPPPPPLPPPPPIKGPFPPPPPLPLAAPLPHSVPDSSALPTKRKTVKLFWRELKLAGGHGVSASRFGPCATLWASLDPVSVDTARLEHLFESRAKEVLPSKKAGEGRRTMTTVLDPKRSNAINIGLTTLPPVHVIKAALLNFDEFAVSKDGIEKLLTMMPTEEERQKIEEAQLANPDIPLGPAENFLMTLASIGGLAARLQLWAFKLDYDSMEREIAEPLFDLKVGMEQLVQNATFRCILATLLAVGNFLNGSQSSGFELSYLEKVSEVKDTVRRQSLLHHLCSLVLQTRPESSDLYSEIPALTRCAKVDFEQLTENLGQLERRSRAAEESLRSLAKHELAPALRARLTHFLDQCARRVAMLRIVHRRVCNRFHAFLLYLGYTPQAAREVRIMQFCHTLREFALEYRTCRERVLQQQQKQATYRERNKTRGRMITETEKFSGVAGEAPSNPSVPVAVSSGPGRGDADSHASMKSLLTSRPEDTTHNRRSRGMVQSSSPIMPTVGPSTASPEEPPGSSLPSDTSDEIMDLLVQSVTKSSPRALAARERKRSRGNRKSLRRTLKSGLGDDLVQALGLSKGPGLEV
Target,log2 fold change [1],log2 fold change [2],log2 fold change [3],log2 fold change [4],log2 fold change [5],log2 fold change [6],log2 fold change [7],log2 fold change [8],log2 fold change [9],log2 fold change [10],log2 fold change [11],log2 fold change [12],log2 fold change [13],log2 fold change [14],log2 fold change [15],log2 fold change [16],log2 fold change [17],log2 fold change [18],log2 fold change [19],log2 fold change [20]
EIF2B5 (UniProt Q13144),0.015,-0.052,-0.017,0.011,0.03,-0.011,-0.054,0.006,0.007,0.027,0,0.008,0.027,-0.018,0.008,-0.019,0.012,-0.031,0.008,0.02
ENO2 (UniProt P09104),0.013,0.013,0.03,-0.037,0.056,-0.091,0.024,0.005,-0.02,-0.036,-0.008,-0.014,0.031,-0.051,-0.007,-0.013,-0.029,0.035,0.032,0.011
ERCC4 (UniProt Q92889),-0.008,-0.04,0.033,0.015,-0.021,-0.003,-0.096,-0.006,0.051,0.029,-0.02,0.027,-0.028,0.006,0.059,-0.021,-0.029,0.013,0.025,-0.054
FAM120B (UniProt Q96EK7),0.056,-0.032,0.036,0.035,0.02,-0.004,0.044,-0.013,0.007,0.009,0.023,-0.003,0.035,-0.013,0.031,-0.028,0.002,0.008,0.041,0.012
FECH isoform 2 (UniProt P22830),0.101,0.062,-0.321,0.42,-0.014,0.354,0.673,0.183,-0.009,0.644,0.091,0.104,-0.034,0.504,0.327,-0.263,0.287,0.748,0.028,-1.11 (active)
EXTL2 (UniProt Q9UBQ6),-0.02,-0.037,0.072,0.103,-0.443,0,0.092,0.003,-0.007,-0.049,0.217,-0.056,-0.015,0,-0.077,0.021,-0.146,0.014,-0.04,-0.071
ETHE1 (UniProt O95571),-0.046,-0.01,0.039,0.021,0.034,-0.007,0.012,-0.046,-0.013,-0.044,-0.029,-0.01,0.03,-0.021,-0.092,0.087,0.022,0.011,0.046,-0.042
"ENO1, A0A2R8YEM5",-0.019,0.004,0.011,-0.017,0.031,0.016,0.009,0,0.032,-0.031,-0.013,0.008,-0.012,-0.016,-0.024,-0.032,0.001,0.012,-0.044,0.014
ENSA isoform 3 (UniProt O43768),-0.034,0.032,0,-0.013,-0.047,-0.459 (active),0.013,0.006,0.006,-0.004,0.042,0.015,-0.019,0.02,-0.013,-0.016,0.039,-0.042,-0.057,-0.01
FHOD1 (UniProt Q9Y613),0.005,0.021,0,0.048,-0.02,-0.011,-0.016,-0.011,-0.009,-0.008,0.001,0.03,0.041,-0.019,-0.002,-0.006,0.006,0.003,0.025,-0.004
FKBP8 isoform 2 (UniProt Q14318),-0.011,0.041,0.012,0.002,-0.005,0.01,0,-0.054,0.001,0.008,0.022,-0.016,0.018,-0.017,0.027,-0.041,0.024,0.034,0.007,-0.053
ELAVL1 isoform 2 (UniProt Q15717),0.047,0.008,0.019,0.025,-0.017,0.001,-0.069,-0.027,0.036,-0.051,0.042,-0.034,-0.016,0.039,-0.009,-0.02,-0.026,-0.042,0.028,0.007
